Most compounds without a hit are left out; they make up all but 2.3% or so of the library.
Tau FP inhib: blocks human tau fibril formation measured by polarization | P10636 | K18 P301L tau heparin fibrillization, Alexa594 FP, 6 h | Potency, µM (highest dose often 57.7 µM), hits mostly inhibitors | 280,000 compounds, 0.39% hits; note: nearly all actives have a fitted effect of over 55% in size
Target sequence (P10636 561-689 P618L limits assumed): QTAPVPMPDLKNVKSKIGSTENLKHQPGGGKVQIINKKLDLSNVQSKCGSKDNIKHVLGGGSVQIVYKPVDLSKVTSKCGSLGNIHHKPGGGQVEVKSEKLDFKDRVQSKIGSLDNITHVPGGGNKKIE
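Quantitative HTS format: compounds meet 15 uM recombinant K18 P301L tau and Alexa 594-tau tracer in 100 mM sodium acetate pH 7; 20 uM heparin triggers fibrillization at 37 C over 6 hr; FP gives the signal.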
USP1 inh: inhibitors of human USP1/UAF1 deubiquitinase. O94782. recombinant USP1/UAF1, Ub-Rhodamine cleavage fluorescence. Potency, µM (highest dose often 57.1 µM), usual class: inhibitors. 390,000 compounds, 0.23% hits. AID 743255; note: nearly all actives have a fitted effect of over 60% in size
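1 nM enzyme complex + cpd, 15 min RT; start with Ub-Rho 150nM final; kinetic fluorescence ex 480/em 540, 6 reads q60 s. Buffer 50mM HEPES pH 7.8, 0.5mM EDTA, 0.1 mg/ml BSA, 1mM TCEP, 0.01% Tween-20.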
Tau ThT inhib: inhibitors of human tau fibril formation, thioflavin T binding | P10636 | recombinant tau K18 P301L, heparin-induced fibrillization, ThT fluorescence | Potency, µM (doses to about 57.4 µM), actives largely listed as inhibitors | 270,000 compounds, 2.1% hits; note: nearly all actives have a fitted effect of over 55% in size
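Recombinant human tau K18 fragment […] carrying P301L, 15 uM unlabeled plus 0.24 uM Alexa 594-labeled, was fibrillized with 20 uM heparin in 100 mM sodium acetate pH 7 for 6 hr at 37 C; 30 uM ThT fluorescence read after 1 hr.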
Tau fluor cs: counter-screen for tau fibril formation inhibitors; 280,000 compounds, 0.93% hits; Potency, µM (series often up to 57.7 µM); tau K18 P301L Alexa594 fluorescence, heparin fibrillization; AID 1463; note: nearly all actives have a fitted effect of over 55% in size
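Human tau K18 P301L (15 uM unlabeled, 0.24 uM Alexa 594-labeled) in 100 mM sodium acetate pH 7 with 20 uM heparin, 6 hr at 37 C. ThT 30 uM added, 1 hr ambient; Alexa 594 FP and total fluorescence read at 555/632 nm.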
Coupling enz: counter-screen for Giardia aldolase inhibitors: coupling enzyme system. coupling enzyme system counterscreen, AmpLite Red fluorescence. activity change, negative = inhibition, % at 58.2 µM, hits read low. 290,000 compounds, 0.67% hits; in the data active = activity change below about -30%
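Counterscreen of the coupled detection system alone, without aldolase: glyceraldehyde-3-phosphate coupling enzymes plus AmpLite Red readout. Compounds at 57.5 uM final, 10 min RT preincubation, 20 min RT reaction, fluorescence 525/598 nm.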
Each line names hits and unclear results; the compound was inactive in the other large screens; ! = a repeat was not active; [ ] = remark or other dose. Unless noted, calls come from the whole dose curve; as a rule, active = well fitted curve in the direction sought with a large enough effect; inconclusive = small, poorly fitted or top-dose-only effect, or another doubt; inactive = no such curve, though single readings can be large; an effect the other way counts as inactive or inconclusive.

COc1cc(NC(=O)C2=C(C)Nc3nnnn3C2c2ccc(SC)cc2)c(OC)cc1Cl (centres undefined)	Tau FP inhib inconclusive, Tau fluor cs inconclusive (no result: Coupling enz)
O=C(Cn1c(-c2cccs2)cc2ccccc21)NCc1ccccc1Br	none (no result: Coupling enz)
COc1ccc(C)cc1NC(=O)Cn1nc(N2CCN(c3ccccc3OC)CC2)ccc1=O	none (no result: Coupling enz)
Cc1cccc(/C=C2\CCC(=C3SCCCS3)C2=O)c1	Tau ThT inhib 1.4µM
O=C(/C=C/c1cccnc1)/C=C/c1cccnc1	Tau FP inhib inconclusive, Tau ThT inhib 4.47µM
O=C(CN(c1cc(C(F)(F)F)ccc1Cl)S(=O)(=O)c1ccccc1)NCCc1ccccc1	Tau fluor cs inconclusive (no result: Coupling enz)
COc1ccc(C(=O)/C(C#N)=N/Nc2ccc([N+](=O)[O-])cc2)cc1	Tau ThT inhib 4µM, Tau fluor cs inconclusive
CC(C)c1ccc[n+](-c2nc([O-])sc2C=O)c1	none
Cc1oc2c(c1C(=O)NCc1cccnc1)C(=O)c1ccccc1C2=O	USP1 inh inconclusive
CCOC(=O)C1=C(C)OC(N)=C(C#N)C1c1cc2c(cc1[N+](=O)[O-])OCO2 (centres undefined)	Tau FP inhib inconclusive, Tau ThT inhib 28.2µM, Tau fluor cs inconclusive
COc1ccc2c(/C=C/c3cc[n+](C)cc3)c[nH]c2c1	USP1 inh inconclusive (no result: Tau FP inhib, Tau ThT inhib, Tau fluor cs)
COc1ccc(NC(=O)/C(C#N)=C/c2ccc(C)o2)cc1	Tau ThT inhib inconclusive (no result: Coupling enz)
COc1cc(/C=N/NC(=O)C(Cc2c[nH]c3ccccc23)NC(=O)OCC(C)C)cc([N+](=O)[O-])c1O (centres undefined)	Tau ThT inhib 14.1µM
COC(=O)C1=C(CSc2nc3c(cc2C#N)CN(C)CC3)OC(N)=C(C#N)C1c1ccc(F)cc1 (centres undefined)	Tau FP inhib inconclusive, USP1 inh inconclusive, Tau ThT inhib 25µM, Tau fluor cs inconclusive
CC1=C(c2ccc(C)cc2)S(=O)(=O)N(Cc2ccc(C(=O)NCc3ccccc3F)cc2)C1=O	Tau FP inhib inconclusive (no result: Coupling enz)
CCc1nn(CC(=O)NCCCOC)c(=O)c2cc3ccccc3n12	none (no result: Coupling enz)
COc1ccc(CCNC(=O)CCCn2c(=O)c3cccn3c3ccc(F)cc32)cc1OC	none (no result: Coupling enz)
CN(C(Cc1ccc(OS(=O)(=O)c2cccc3cnccc23)cc1)C(=O)N1CCN(c2ccccc2)CC1)S(=O)(=O)c1cccc2cnccc12 (centres undefined)	none (no result: USP1 inh, Coupling enz)
O=[N+]([O-])c1ccc(N2CCN(C(=S)Nc3cccc(F)c3)CC2)cc1	Tau ThT inhib 16µM, Tau fluor cs inconclusive
O=C1CN(C(=O)c2c(F)cccc2Cl)C(c2ccc(F)cc2)c2cc(Br)ccc2N1 (centres undefined)	none (no result: Coupling enz)
COc1ccc(C(=O)/C(C#N)=N/Nc2ccccc2[N+](=O)[O-])cc1	Tau ThT inhib inconclusive
CC(C)(C)c1ccc(C(=O)Nc2ccc(C(=O)OCc3cc(=O)n4ccsc4n3)cc2)cc1	none (no result: Coupling enz)
Fc1ccc(Nc2nc(SCc3ccccc3F)nc3ccccc23)cc1	Tau FP inhib 7.9µM, Tau ThT inhib inconclusive, Tau fluor cs inconclusive (no result: Coupling enz)
CC1Cc2cc(S(=O)(=O)NCCc3ccccc3)ccc2N1C(=O)C1CCC1 (centres undefined)	none (no result: Coupling enz)
Cc1ccccc1NC(=O)Cn1c(=O)n(Cc2ccc3c(c2)OCO3)c(=O)c2ccc(C(=O)NC3CCCCC3)cc21	Tau FP inhib inconclusive (no result: Coupling enz)
COc1ccc(CNc2nc(SCc3ccccc3Cl)nc3ccccc23)cc1	none (no result: Coupling enz)
Cc1ccc(NC(=O)Nc2nnc(SCC(=O)N3CCC(C)CC3)s2)cc1	Tau FP inhib inconclusive, Tau fluor cs inconclusive (no result: Coupling enz)
N#Cc1c2ccc(OCC(N)=O)cc2n2ccccc12	USP1 inh inconclusive, Coupling enz -37.3
CSc1nnc(C)c(/C=C/Nc2ccc(C)cc2)n1	Tau ThT inhib 5µM
CCN(CC)c1ccc(/C=C/C(=O)c2ccc(Br)cc2)cc1	USP1 inh 28.2µM, Tau ThT inhib inconclusive, Tau fluor cs inconclusive
Cn1nnnc1SCC(=O)Nc1ccccc1N1CCOCC1	none
Cc1csc2nc(COc3ccc(NC(=O)c4ccccc4F)cc3)cc(=O)n12	Tau ThT inhib inconclusive (no result: Coupling enz)
CCOc1ccccc1NC(=O)C1CCCN1S(=O)(=O)c1ccc2nc(-c3ccccc3)[nH]c2c1 (centres undefined)	Tau FP inhib inconclusive, Tau fluor cs 10µM[quencher] (no result: Coupling enz)
COc1cccc(NS(=O)(=O)c2ccc3[nH]c4c(c3c2)CCCCCC4)c1	Tau fluor cs 7.08µM[quencher] (no result: Coupling enz)

Bioassay records as filed in PubChem BioAssay.
